The values that follow come from PubChem BioAssay (NCI).

Compounds without any hit were thinned out: in the full panel of roughly 83,000, 20% have a hit.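 Plates (96-well) were seeded with cells, treated with compound at one concentration, and incubated for 48 hours before percent growth was determined.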 Values without a mark were called inactive. Activity calls are given as the source filed them. How the source made its calls: active means growth percent below 10; inactive means the rest.

Some test systems named below: EKVX NSCLC; SN12C renal; UO-31 renal; TK-10 renal; ACHN renal; CAKI-1 renal; A498 renal; CCRF-CEM leukemia; MOLT-4 leukemia; SR leukemia.
Holding throughout (experiment): NCI-60 one-dose screen, 48 h (100 = growth as untreated, 0 = no growth, -100 = all killed)
Common to all, as to details: 10 µM unless noted

On to `COc1ccc2c3c(c(OCCCN(C)C)nc2c1)-c1ccc(Cl)cc1C3=O`, for which the growth in the assay on EKVX NSCLC was 21.3%; in the assay with SN12C renal, 32.6%; in the assay with UO-31 renal, -72.3% (active); in the assay with TK-10 renal, 11.2%; in the assay with ACHN renal, -75.5% (active); in the assay on CAKI-1 renal it was 29.5%. Moreover, the growth with A498 renal is 60.9%; with CCRF-CEM leukemia, -39.7% (active); with MOLT-4 leukemia, -17.2% (active); in the assay with SR leukemia, -32.7% (active).
For `CC(O)c1nc2c(c(=O)n(C)c(=O)n2C)n1C` (stereo not given), the growth in the assay on EKVX NSCLC is 111%; in the assay with SN12C renal, 104%; in the assay on UO-31 renal it was 91.1%; in the assay on TK-10 renal it was 113%; with ACHN renal, 105%; in the assay with CAKI-1 renal, 89.2%. Moreover, the growth in the assay with A498 renal is 105%; with CCRF-CEM leukemia, 96.3%; in the assay on MOLT-4 leukemia, 117%; in the assay on SR leukemia, 125%.
As for `O=C(Nc1ccc(C2=NCCCN2)cc1)Nc1ccc(C2=NCCCN2)cc1`, the growth with EKVX NSCLC was 64.1%; with SN12C renal, 94.8%; in the assay on UO-31 renal, 90.1%; in the assay with TK-10 renal, 109%; with ACHN renal it was 87.7%; in the assay with CAKI-1 renal it was 79.3%. The growth is 77.4% with A498 renal, 73% in the assay on CCRF-CEM leukemia, 71.6% in the assay with MOLT-4 leukemia and 69.8% with SR leukemia.
Turning to `O=C(Nc1ccc(Cl)cc1)Nc1ccc(Oc2nncc3ccccc23)cc1`, the growth was 26.7% in the assay on EKVX NSCLC; -3.83% (active) with SN12C renal; -51.6% (active) in the assay with UO-31 renal; 27.5% in the assay on TK-10 renal; -15.1% (active) in the assay with ACHN renal; 18.7% in the assay on CAKI-1 renal. Further, the growth was 24.5% in the assay with A498 renal, 8.7% (active) in the assay with CCRF-CEM leukemia, 3.99% (active) in the assay on MOLT-4 leukemia and 2.64% (active) in the assay on SR leukemia.
As to `CN(C)c1ccc(/C=C\c2ccnc3ccccc23)cc1`, the growth in the assay on EKVX NSCLC was 34.5%; in the assay with SN12C renal it was 76.1%; in the assay on UO-31 renal, 34.6%; in the assay with TK-10 renal, 55.9%; with ACHN renal, 70.6%; with CAKI-1 renal it was 77.2%. For the same molecule, the growth in the assay on A498 renal is 63.9%; with CCRF-CEM leukemia it was 29.5%; in the assay with MOLT-4 leukemia it was 66.7%; with SR leukemia, -32.4% (active).
For `CCN(CC)CCCCNc1c2ccccc2[n+](C)c2c1[nH]c1ccccc12`, the growth was -20.3% (active) in the assay on EKVX NSCLC; -2.39% (active) with SN12C renal; 22.2% in the assay with UO-31 renal; -12.1% (active) with TK-10 renal; 27.9% with ACHN renal; 81% with CAKI-1 renal. In addition, the growth is -11.8% (active) with A498 renal, -33.1% (active) in the assay with CCRF-CEM leukemia, -4.88% (active) with MOLT-4 leukemia and -37.3% (active) with SR leukemia.
On to `O=C1/C(=C/c2ccc3cccc(Cl)c3n2)SC(=S)N1CCc1ccc(O)cc1`, for which the growth in the assay with EKVX NSCLC is 83.7%; with SN12C renal, 87.1%; with UO-31 renal, 39.8%; in the assay with TK-10 renal, 129%; in the assay with ACHN renal, 82.6%; in the assay on CAKI-1 renal, 51%. The growth in the assay with A498 renal was 58.6%; in the assay on CCRF-CEM leukemia, 6.53% (active); in the assay on MOLT-4 leukemia, 48.9%; with SR leukemia, 79%.
With `CCN1CCN(c2cc(-c3cn[nH]c3-c3cc(C)cc(OC)c3)nc(-c3cccnc3)n2)CC1`, the growth in the assay on EKVX NSCLC was 106%; in the assay with SN12C renal it was 85%; in the assay with UO-31 renal, 45.8%; in the assay on TK-10 renal, 105%; in the assay with ACHN renal, 73.7%; in the assay on CAKI-1 renal, 73.7%. The growth was 15.1% with A498 renal, 84.5% with CCRF-CEM leukemia, 52% with MOLT-4 leukemia and 7.69% (active) in the assay on SR leukemia.
Turning to `O[C@@H]1Cc2ccc3ccccc3c2N[C@H](c2ccoc2)C1`, the growth with EKVX NSCLC is 95.9%; with SN12C renal, 103%; in the assay on UO-31 renal, 82.3%; in the assay with TK-10 renal, 106%; in the assay on ACHN renal it was 103%; in the assay on CAKI-1 renal, 96.6%. For the same molecule, the growth was 84.4% with A498 renal, 81.3% with CCRF-CEM leukemia, 88.2% in the assay on MOLT-4 leukemia and 93.3% in the assay with SR leukemia.
Take `Nc1cc(Cl)c(S(N)(=O)=O)cc1S(N)(=O)=O`: the growth in the assay with EKVX NSCLC was 111%; in the assay with SN12C renal it was 109%; with UO-31 renal it was 102%; in the assay on TK-10 renal, 97.5%; with ACHN renal, 101%; in the assay with CAKI-1 renal, 107%. For the same molecule, the growth is 116% in the assay with A498 renal, 95.7% with CCRF-CEM leukemia, 158% in the assay with MOLT-4 leukemia and 123% with SR leukemia.
In the case of `C=C(C[C@](O)(C(=O)/C=C/c1ccc(Cl)cc1)C(=O)OC)c1ccccc1`, the growth is 82.8% in the assay on EKVX NSCLC; 74.8% in the assay on SN12C renal; 52.6% in the assay on UO-31 renal; 64.6% in the assay on TK-10 renal; 72.2% in the assay with ACHN renal; 68.5% in the assay on CAKI-1 renal. Further, the growth with A498 renal is 97.1%; with CCRF-CEM leukemia, 40.8%; in the assay with MOLT-4 leukemia, 62.9%; with SR leukemia it was 23.3%.
For `CCCC[N+](CCCC)=c1ccc2nc3c(C)cc(N(CC)CC)cc3sc-2c1`, the growth in the assay on EKVX NSCLC was 4.13% (active); in the assay on SN12C renal, -3.26% (active); in the assay with UO-31 renal it was 0.703% (active); with TK-10 renal, 3.75% (active); in the assay with ACHN renal it was -34.1% (active); in the assay on CAKI-1 renal, -2.5% (active). For the same molecule, the growth in the assay with A498 renal is -5.54% (active); in the assay on CCRF-CEM leukemia, -15.7% (active); in the assay with MOLT-4 leukemia, -20.1% (active); with SR leukemia, -18.2% (active).
As to `Fc1ccc(-c2nnc(-c3c(-c4ccc(F)cc4)nc4ncccn34)o2)cc1`, the growth in the assay on EKVX NSCLC was 108%; with SN12C renal, 104%; in the assay on UO-31 renal, 77.8%; in the assay with TK-10 renal, 111%; in the assay on ACHN renal, 97.8%; in the assay with CAKI-1 renal, 100%. Moreover, the growth in the assay on A498 renal is 69.8%; in the assay on CCRF-CEM leukemia, 96.7%; in the assay on MOLT-4 leukemia, 83.4%; in the assay with SR leukemia, 90.8%.
As for `Cn1[nH]cc(/C=N/C(N)=O)c1=O`, the growth was 123% in the assay on EKVX NSCLC; 108% in the assay with SN12C renal; 106% in the assay with UO-31 renal; 109% with TK-10 renal; 109% in the assay on ACHN renal; 109% in the assay on CAKI-1 renal. For the same molecule, the growth in the assay on A498 renal is 104%; in the assay with CCRF-CEM leukemia it was 94.8%; with MOLT-4 leukemia, 105%; with SR leukemia it was 103%.
